From PubChem
HSP90 inh: HSP90 refolding inhibition in rabbit reticulocyte lysate | luciferase refolding luminescence, 3 h | 290,000 compounds, 0.91% hits | inhibition, % at 5.6 µM;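 active = inhibition above the screen-wide mean plus 3 SD, computed separately per campaign, cut at about 16% in these data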;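 note: 0% = DMSO wells and 100% = 60 µM geldanamycin wells; inhibitors lower the luminescence because luciferase stays unfolded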
SENP7 inh: SENP7 protease inhibition; inhibition, % at 5 µM; Q9BQF6; recombinant SENP7, Z-RLRGG-aminoluciferin luminescence, 40 min; 330,000 compounds, 1.5% hits;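 active = inhibition above about 50% at the single test dose, limit read from the data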;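 note: plate controls were DMSO with enzyme for no effect and no enzyme buffer wells for full effect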
Target sequence (Q9BQF6 706-1050 limits assumed): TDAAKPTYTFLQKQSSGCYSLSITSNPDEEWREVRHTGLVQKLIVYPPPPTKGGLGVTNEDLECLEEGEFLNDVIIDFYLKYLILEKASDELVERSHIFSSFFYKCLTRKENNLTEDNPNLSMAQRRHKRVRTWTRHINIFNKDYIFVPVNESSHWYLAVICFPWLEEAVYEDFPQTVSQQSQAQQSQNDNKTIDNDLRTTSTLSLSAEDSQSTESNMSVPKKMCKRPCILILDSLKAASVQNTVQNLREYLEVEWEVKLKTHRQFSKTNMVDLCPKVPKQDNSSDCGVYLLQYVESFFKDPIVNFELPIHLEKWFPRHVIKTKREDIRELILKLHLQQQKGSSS
SENP8 block-1: inhibitors of human SENP8 protease; Q96LD8; 360,000 compounds, 0.64% hits; AID 602440; inhibition, % at 20 µM; recombinant SENP8, Nedd8 substrate fluorescence; in the data active = inhibition mostly above about 40%, no sharp cut-off; inactive = mostly below about 27%
Target sequence (Q96LD8 whole entry, looked up): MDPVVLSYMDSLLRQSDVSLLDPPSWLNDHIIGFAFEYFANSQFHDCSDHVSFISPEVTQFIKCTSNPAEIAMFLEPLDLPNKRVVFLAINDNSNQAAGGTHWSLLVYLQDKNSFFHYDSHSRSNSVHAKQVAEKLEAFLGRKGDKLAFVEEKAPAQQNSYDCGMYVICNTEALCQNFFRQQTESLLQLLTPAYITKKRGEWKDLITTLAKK
SENP8 block-2: blocks the human protease SENP8; purified SENP8, Z-RLRGG-aminoluciferin cleavage, luminescence; inhibition, % at 10 µM; 330,000 compounds, 1.2% hits; AID 2540; in the data active = inhibition above about 50%
SENP6 inh: blocks the human protease SENP6 | Q9GZR1 | Recombinant SENP6 catalytic domain, aminoluciferin luminescence | inhibition, % at 10 µM | 330,000 compounds, 1.8% hits | AID 2599;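 active = inhibition above about 50% at the single tested dose, limit read from the data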;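 note: plate controls were DMSO wells with enzyme for no effect and DMSO wells lacking enzyme for full effect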
SENP8 conf: human SENP8 inhibition, confirmed. 6,200 compounds, 40% hits. shares compounds with SENP7 inh. Recombinant SENP8, Z-RLRGG-aminoluciferin luminescence, 60 min. inhibition, % at 12.5 µM;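 active = mean inhibition across replicates above about 50%, limit read from the data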
SENP6 confirm: confirmation of human SENP6 protease inhibitors | 6,200 compounds, 58% hits | inhibition, % at 12.5 µM | recombinant SENP6, Z-RLRGG-aminoluciferin luminescence | shares compounds with SENP7 inh
SENP7 conf: confirmation of human SENP7 protease inhibitors; shares compounds with SENP7 inh; recombinant SENP7, Z-RLRGG-aminoluciferin luminescence, 40 min; inhibition, % at 12.5 µM; 6,200 compounds, 69% hits
Casp3 SENP sel: selectivity test for SENP inhibitors: human caspase-3 inhibition | purified caspase-3, Z-DEVD-aminoluciferin luminescence, 60 min | shares compounds with SENP7 inh | 6,200 compounds, 60% hits | inhibition, % at 12.5 µM;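 active = mean inhibition above about 50%, limit read from the data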;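 note: plate controls were enzyme with DMSO for no effect and wells without caspase-3 for full effect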
Target sequence (P42574 28-227 limits assumed): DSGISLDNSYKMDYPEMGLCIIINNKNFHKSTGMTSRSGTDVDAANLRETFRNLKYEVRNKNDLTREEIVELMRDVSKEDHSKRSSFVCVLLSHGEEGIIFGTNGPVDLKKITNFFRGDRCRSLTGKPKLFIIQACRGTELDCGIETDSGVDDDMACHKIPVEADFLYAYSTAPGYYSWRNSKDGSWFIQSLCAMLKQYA
SENP luc ctr: counter-screen for SENP inhibitors: luminescence interference; shares compounds with SENP7 inh; Pre-incubated SENP8/Z-RLRGG-aminoluciferin, luciferase luminescence interference; inhibition, % at 12.5 µM; 6,200 compounds, 39% hits; AID 488919;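 active = mean inhibition above about 50% when retested at one dose, limit read from the data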;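 note: plate controls were DMSO wells with completed reaction for no effect and substrate without enzyme for full effect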
An asterisk follows results filed as active; x = no result shown. A selection: hits, their analogues and other compounds. The true share with any hit is near 2.7%.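 Rule for the calls, unless noted: active = mean inhibition above about 50% in the one-dose retest (limit read from the data); inactive = the rest.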

SMILES | HSP90 inh | SENP7 inh | SENP8 block-1 | SENP8 block-2 | SENP6 inh | SENP8 conf | SENP6 confirm | SENP7 conf | Casp3 SENP sel | SENP luc ctr
COc1ccc(NC(=O)c2cnn(-c3ccccc3)c2C)cc1OC | -5.1 | 40.7 | 14.4 | 29.3 | 52.1* | 25.3 | 24.8 | 64.1* | 63.3* | 46.2
O=C(/C=C/Nc1ccccc1C(F)(F)F)c1ccco1 | 5.2 | 68.6* | -26.6 | 54.1* | 76.9* | 2.1 | 59.5* | 86.6* | 51.1* | 43.6
Clc1ccc2nc(-c3ccc(Br)s3)cn2c1 | 10.7 | 4.9 | -292.1 | 63.3* | 80.0* | 14.4 | 68.8* | 86.5* | 48.7 | 15.1
Cc1cc(Br)cc(C=Nc2ccc(N3CCOCC3)cc2)c1O | x | 72.7* | 37.2 | -6.5 | 29.2 | 11.6 | 12.3 | -0.6 | 28.7 | 2.9
Cc1cc(O)c(/C=N/Nc2cccc(Cl)c2)c(=O)o1 | -1.4 | 19.5 | -105.6 | 66.2* | 69.9* | 71.0* | 71.4* | 89.2* | 86.7* | 55.8*
COc1ccc(-c2csc(NC(=S)NC(=O)/C=C/c3ccco3)n2)cc1OC | 5.5 | x | 30.9 | x | x | x | x | x | x | x
O=C(Nc1ccc2ccccc2c1)c1cccc(F)c1 | -0.6 | 73.4* | 10.5 | 60.3* | 46.6 | 12.3 | 58.8* | 87.1* | 40.8 | -1.2
CC(C)(C)c1ccc2c(c1)C(=O)c1ccccc1C2=O | -2.6 | 95.9* | 19.3 | 66.2* | 96.2* | -2.3 | 59.3* | 81.9* | 43.7 | 44.0
O=C(COC(=O)c1cccs1)c1ccc2ccccc2c1 | -0.5 | 78.1* | 0.0 | 62.7* | 41.2 | -19.3 | 64.0* | 89.3* | 43.8 | 54.3*
O=C(N/N=C/c1ccccc1Cl)c1cccc(F)c1 | -2.0 | 72.5* | 15.1 | 53.3* | 69.3* | 3.6 | 70.3* | 91.5* | 76.1* | 67.5*
COc1cc(/C=C/C(=O)OC(C)C(=O)c2ccccc2)cc(OC)c1OC (configuration not stated) | x | -2.0 | -258.4 | -2.1 | -3.4 | x | x | x | x | x
Nc1ccccc1-c1nnc(-c2ccc(-c3ccccc3)cc2)o1 | 2.3 | 96.2* | -272.1 | 76.8* | 14.0 | 7.8 | 10.5 | 16.4 | 51.1* | -4.0
Cc1ccc(C(=O)Nc2ncc3c(Cl)cccc3n2)cc1 | 1.8 | 90.7* | 4.2 | 81.1* | 87.5* | 82.9* | 92.6* | 98.7* | 93.2* | 52.2*
O=C(N/N=C/C(Br)=C/c1ccccc1)c1ccccc1[N+](=O)[O-] | -2.3 | 2.8 | 7.3 | -1.9 | 11.0 | x | x | x | x | x
Cc1ccc(S(=O)(=O)NN=C2CCc3ccccc32)cc1 | x | x | 12.4 | x | x | x | x | x | x | x
O=C(c1ccc2noc(-c3ccccc3)c2c1)N1CCN(c2ccccc2)CC1 | x | 2.6 | -28.5 | -0.3 | -1.3 | x | x | x | x | x
Cc1ccc(C(=O)Nc2nccc(-c3cccs3)n2)cc1 | -0.8 | -10.1 | -6.8 | -10.0 | -13.5 | x | x | x | x | x
CNC(C)C(=O)NC(C(=O)NC(C(=O)Nc1cccc2ccccc12)C(C)C)C(C)C (configuration not stated) | x | x | -59.3 | x | x | x | x | x | x | x
O=C(O)c1cccc(NC(=O)c2cccc(NC(=O)C3CCCO3)c2)c1 (configuration not stated) | 10.8 | -15.2 | 13.9 | 54.7* | 62.5* | 73.9* | 71.9* | 89.7* | 69.0* | 53.5*
COc1cc2ccccc2cc1C(=O)Nc1ccccc1Cl | -3.5 | 3.9 | -45.8 | 46.9 | 57.9* | 71.6* | 71.7* | 91.2* | x | 42.0
COc1cccc(C(=O)N2CCOCC2)c1OC | 0.6 | -0.7 | 5.8 | -2.0 | -9.6 | x | x | x | x | x
c1ccc(COc2ccc3nocc3c2)cc1 | x | 89.7* | -27.5 | 89.7* | 93.0* | 85.5* | 89.5* | 100.2* | 91.1* | 83.6*
CCS(=O)(=O)Nc1ccc(-c2nc3cccnc3s2)cc1 | 35.5* | 52.9* | -401.8 | 63.9* | 72.6* | 74.8* | 72.8* | 94.3* | 85.9* | 77.7*
CC(=O)c1c(N(C)C)ccnc1C(F)(F)F | 1.0 | 2.2 | 14.4 | -5.1 | 6.3 | x | x | x | x | x
CC(C)(C)c1ccc(C(=O)Nc2ccc(F)cc2)s1 | 5.2 | 72.5* | 3.5 | 80.5* | 83.9* | 57.9* | 73.1* | 95.1* | 65.2* | 35.4
SMILES | HSP90 inh | SENP7 inh | SENP8 block-1 | SENP8 block-2 | SENP6 inh | SENP8 conf | SENP6 confirm | SENP7 conf | Casp3 SENP sel | SENP luc ctr
Cc1ccc(NC(=S)N2CCCN(Cc3ccc(F)cc3)C2)c(C)c1 | 4.7 | -10.3 | 22.4 | -5.9 | -15.4 | x | x | x | x | x
COc1ccc(/C=C2\CCC(C3CCCC3)C2=O)cc1 (configuration not stated) | -3.7 | 90.0* | 12.8 | 77.4* | 54.4* | 45.2 | 49.1 | 49.5 | 69.2* | 10.9
O=C(Nc1cccc(F)c1)c1ccc(-c2ccccc2Cl)o1 | 3.0 | 34.3 | -6.5 | 42.4 | 53.6* | 46.6 | 49.6 | 70.3* | 25.4 | 20.7
CCOc1cc(/C=C2\C(=O)N(c3ccc(C(N)=O)cc3)N=C2C)ccc1OC(=O)c1cccs1 | 7.0 | 67.8* | 66.0* | 13.9 | 62.8* | 18.1 | 33.2 | 2.9 | 2.6 | 4.6
COCCn1c(C)cc(C(=O)COC(=O)c2cccnc2SC)c1C | x | 84.8* | 6.8 | 78.3* | 87.5* | 86.1* | 86.4* | 97.8* | 91.1* | 69.1*
Cc1ccc(C)c(Cn2nnc3c(=O)[nH]c(C4CCN(S(=O)(=O)c5ccc(S(=O)(=O)NC6CC6)cc5)CC4)nc32)c1 | 11.7 | -6.1 | 0.7 | -6.4 | -3.8 | x | x | x | x | x
O=C(COc1ccc(Cl)cc1)NCc1nnc(SCC(=O)NC2CCCC2)o1 | -1.7 | 8.4 | 24.8 | -0.3 | 5.9 | x | x | x | x | x
COc1ccc(-c2nc(CN3CCN(Cc4ccccc4)CC3)c(C)o2)cc1 | 2.5 | -8.1 | -8.9 | 1.6 | 1.7 | x | x | x | x | x
Cc1ccc(S(=O)(=O)N2CCOCC2)cc1C(=O)NCc1cccs1 | 0.3 | -0.3 | 0.1 | 6.5 | -17.7 | x | x | x | x | x
O=C(c1ccc(N2CCCC2=O)cc1)N1CCN(c2ccc(Cl)cc2)CC1 | -5.5 | 6.5 | -0.3 | 3.7 | 5.4 | x | x | x | x | x
CCC(C)NC(=O)CN(c1ccc(OC)cc1)S(=O)(=O)c1ccccc1 (configuration not stated) | 0.0 | -0.8 | 2.8 | 3.2 | 4.6 | x | x | x | x | x
OC(c1ccc(OCc2ccccc2)cc1)c1nnc(-c2ccccc2)o1 (configuration not stated) | 2.4 | 12.7 | 13.8 | 28.7 | 50.2* | 31.3 | 32.6 | 56.0* | 18.4 | 20.1
COc1cc(OC)cc(C(=O)Nc2ccc(NC(=O)c3ccco3)c(C)c2)c1 | -0.2 | 96.0* | 2.6 | 93.6* | 97.9* | 4.5 | 95.3* | 100.8* | 95.9* | 85.9*
COc1ccc(NC(=O)/C(C#N)=C/c2ccc(-c3ccccc3C(=O)O)o2)cc1 | 2.1 | 1.0 | 15.7 | 1.9 | 8.1 | x | x | x | x | x
Oc1ccc(/C=C/c2ccc3cccc(O)c3n2)cc1Br | -9.8 | 87.9* | -107.3 | 92.1* | 96.8* | 97.6* | 98.2* | 101.6* | 83.8* | 94.3*
O=C(CNc1cccc2ccccc12)N/N=C/C(Br)=C/c1ccccc1 | 5.1 | 39.1 | -47.6 | 55.5* | 80.0* | 10.0 | 13.5 | 12.2 | 4.9 | 4.6
Cc1cc(C(=O)Nc2nc3c(s2)CCCC3)cs1 | 7.3 | 86.0* | -4.3 | 67.2* | 83.7* | 1.8 | 74.6* | 97.7* | 83.7* | 21.2
Cc1nnc(SCC(=O)N2CCN(C(=O)c3ccco3)CC2)n1C | x | 1.2 | 4.3 | 2.8 | 2.1 | x | x | x | x | x
